Experiment [1] in a line: qHTS assay to identify small molecule antagonists of the retinoid acid receptor (RAR) signaling pathway - cell viability counter screen (AID 1159551). Further: nearly all actives have a fitted effect of over 35% in size. In a few lines:
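Cytotoxicity counter screen: ATP content quantified by CellTiter-Glo luminescence in C3RL4 cells treated 6 hr at 37 C with compound and retinol (1 uM final). Cells plated at 1,000/well and cultured overnight before dosing.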
On the technique in general: Quantitative high-throughput screening tests each substance at several concentrations.

Experiment [2] in a line: qHTS assay to identify small molecule antagonists of the retinoic acid receptor (RAR) signaling pathway (AID 1159552; further: nearly all actives have a fitted effect of over 50% in size; further: potency means the concentration at half of the fitted maximal effect). A digest of the protocol:
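Luminescent RARE reporter read-out in C3RL4 cells: 6 hr co-treatment at 37 C of test compounds with retinol at 1 uM final. Cells plated overnight beforehand; luciferase reagent incubated 30 min at room temperature before reading.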

Experiment [3] in a line: qHTS assay to identify small molecule agonists of the retinoic acid receptor (RAR) signaling pathway (AID 1159553). Further: potency means the concentration at half of the fitted maximal effect. A digest of the protocol: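 Luminescence was measured 30 min after luciferase reagent addition at room temperature. Before that, C3RL4 reporter cells (1,000 per well, plated overnight) were treated with compound for 6 hr at 37 C and 5% CO2.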
Experiment [4] can be described thus: qHTS assay to identify small molecule antagonists of the estrogen related receptor (ERR) signaling pathway from Tox21 library - cell viability counter screen (AID 1224834). Further: nearly all actives have a fitted effect of over 30% in size. Further: potency means the concentration at half of the fitted maximal effect. In a few lines: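 CellTiter-Fluor fluorescence, read after 30 min at 37 C, measures viability of ERR cells. Cells plated at 2,000/well and incubated 6 h before pin-tool compound addition, then exposed 17.5 hours at 37 C.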

The target of experiment [5] is Luciferin 4-monooxygenase (Photinus pyralis) (UniProt P08659). As to the kind of experiment: qHTS assay to identify small molecule inhibitors of firefly luciferase (AID 1224835). Further: nearly all actives have a fitted effect of over 25% in size. Further: potency means the concentration at half of the fitted maximal effect. A digest of the protocol:
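Inhibition of purified Photinus luciferase is measured by luminescence. Substrate levels (D-luciferin, ATP) sit at their KM values. Each compound is tested in a concentration series.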

Experiment [6] can be described thus: qHTS assay to identify small molecule agonists of the constitutive androstane receptor (CAR) signaling pathway - cell viability counter screen (AID 1224836). Further: series mostly up to about 92 µM; nearly all actives have a fitted effect of over 45% in size. In a few lines: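 Cell viability multiplexed with the CAR agonist screen: CellTiter-Fluor fluorescence after 23 hr at 37 C. HepG2-CYP2B6-hCAR cells got compounds at 15 concentrations with PK11195 at 0.75 uM final.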

The nature of experiment [7]: qHTS assay to identify small molecule antagonists of the constitutive androstane receptor (CAR) signaling pathway - cell viability counter screen (AID 1224837). Further: series mostly up to about 92 µM; nearly all actives have a fitted effect of over 45% in size. In a few lines:
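Cytotoxicity counter-screen: CellTiter-Fluor fluorescence after 23 h compound exposure (15-point qHTS) in double-stable HepG2-CYP2B6-hCAR cells, with 50 nM CITCO added.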

In experiment [8] the target is Nuclear receptor subfamily 1 group I member 3 (Homo sapiens) (UniProt Q14994). As to the kind of experiment: qHTS assay to identify small molecule antagonists of the constitutive androstane receptor (CAR) signaling pathway (AID 1224838).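 Further: HepG2 cells stably expressing hCAR with CYP2B6 luciferase reporter stimulated by CITCO; nearly all actives have a fitted effect of over 40% in size.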 Further: potency means the concentration at half of the fitted maximal effect. In a few lines:
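Antagonism measured as luciferase signal (ONE-Glo, 30 min, room temperature) in CAR-stimulated cells: HepG2-CYP2B6-hCAR double-stable line exposed 24 hr at 37 C to compound in a 15-point series plus 50 nM CITCO.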

Experiment [9] shares this target. As to the kind of experiment: qHTS assay to identify small molecule agonists of the constitutive androstane receptor (CAR) signaling pathway (AID 1224839). Further: nearly all actives have a fitted effect of over 15% in size. Further: potency means the concentration at half of the fitted maximal effect. A digest of the protocol:
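Luminescent ONE-Glo read-out after 24 hr, 37 C exposure of double-stable HepG2-CYP2B6-hCAR reporter cells to a 15-point compound series, in the presence of 0.75 uM PK11195 (final).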

Experiment [10] in a line: qHTS assay to identify small molecule antagonists of the estrogen related receptor signaling pathway with the pleiotropic PPARgamma coactivator (PGC) from Tox21 10K library (AID 1224841; call rule not given here; further: actives are mostly falling curves and most rising ones were filed inactive; nearly all actives have a fitted effect of over 50% in size; further: potency means the concentration at half of the fitted maximal effect). In a few lines: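 Luminescence (One-Glo, 30 min at room temperature) after 18 h compound treatment at 37 C of PGC/ERR reporter cells plated at 2,000 cells/well and settled 6 h beforehand.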

Experiment [11] in a line: qHTS assay to identify small molecule agonists of the estrogen related receptor signaling pathway with the pleiotropic PPARgamma coactivator (PGC) from Tox21 10K library (AID 1224842). Further: nearly all actives have a fitted effect of over 15% in size. Further: potency means the concentration at half of the fitted maximal effect. In a few lines:
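Luminescence from One-Glo (30 min, room temperature) measured after PGC/ERR cells had 18 h at 37 C with pinned compound (23 nL in DMSO). Cells had been seeded at 2,000 per well and pre-incubated 6 h.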

Experiment [12] is described as follows: qHTS assay to identify small molecule antagonists of the estrogen related receptor signaling pathway with the pleiotropic PPARgamma coactivator (PGC) from Tox21 10K library - cell viability counter screen (AID 1224840; active means well fitted cell-killing curve with a large enough effect in the repeat runs, not every such curve was filed as active; further: nearly all actives have a fitted effect of over 40% in size). A digest of the protocol:
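Counter-screen for cytotoxicity: after 17.5 h compound exposure at 37 C, CellTiter-Fluor reagent added to PGC/ERR cells for 30 min and fluorescence read. Cells were seeded at 2,000 per well 6 h before dosing.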

A short description of experiment [13]: qHTS assay to identify small molecule agonists of the RXR signaling pathway - cell viability counter screen (AID 1159529). Further: series mostly up to about 77 µM; nearly all actives have a fitted effect of over 50% in size. In a few lines:
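CellTiter-Glo luminescence gave viability in the wells also read for beta-lactamase. Cells (RXR-alpha-UAS-bla HEK 293T, 2% charcoal-stripped FBS medium) had 5 hr plating, then 16 hr compound exposure at 37 C; tetraoctyl ammonium bromide served as positive control.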

Experiment [14] in a line: qHTS assay to identify small molecule antagonists of the estrogen related receptor (ERR) signaling pathway (AID 1224819; further: potency means the concentration at half of the fitted maximal effect; nearly all actives have a fitted effect of over 50% in size). A digest of the protocol:
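LOPAC library screened for antagonism as reduced One-Glo luminescence in ERR reporter cells (2,000/well). Compounds were added after 6 h pre-incubation and left 18 h at 37C; reading followed a 30 min room-temperature reagent step.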

The nature of experiment [15]: qHTS assay to identify small molecule agonists of the estrogen related receptor (ERR) signaling pathway (AID 1224820). In a few lines: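 Luminescence readout (One-Glo, 30 min RT) from NTP-supplied ERR cell line exposed to compounds for 18 h at 37 C. Cells seeded 2,000 per well and pre-incubated 6 h before pin-tool compound transfer.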
In experiment [16] the test system is estrogen-related receptor alpha (ERRalpha) with PGC-1alpha coactivator, human. The experiment in a line: qHTS assay to identify small molecule antagonists of the estrogen related receptor signaling pathway with the pleiotropic PPARgamma coactivator (PGC) (AID 1224821; calls by dose curve). In a few lines:
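PGC/ERR reporter cells; 6 h pre-incubation 37 C/5% CO2; pin-tool compound in DMSO, 18 h 37 C; One-Glo added, 30 min RT; luminescence read. qHTS antagonist mode.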

Experiment [17] can be described thus: qHTS assay to identify small molecule agonists of the estrogen related receptor signaling pathway with the pleiotropic PPARgamma coactivator (PGC) (AID 1224823). In a few lines:
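Luminescence readout (One-Glo, 30 min RT) from PGC/ERR cell line treated 18 h at 37 C with pin-tool-delivered DMSO compound solutions; cells plated 6 h before dosing. Quantitative HTS format.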

The nature of experiment [18]: qHTS assay to identify small molecule antagonists of the estrogen related receptor (ERR) signaling pathway - cell viability counter screen (AID 1224818). Further: series mostly up to about 46 µM. In a few lines: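 Cytotoxicity counter screen: fluorescence from CellTiter-Fluor, added after 17.5 h compound exposure at 37 C and read 30 min later. ERR cell line seeded at 2,000 cells/well, preincubated 6 h before dosing.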

A short description of experiment [19]: qHTS assay to identify small molecule antagonists of the estrogen related receptor signaling pathway with the pleiotropic PPARgamma coactivator (PGC) cell viability counter screen (AID 1224822; further: series mostly up to about 46 µM). In a few lines:
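Viability counter-screen read by fluorescence intensity after 30 min with CellTiter-Fluor at 37 C; PGC/ERR reporter cells were exposed to compounds for 17.5 h at 37 C following a 6 h preincubation.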

The structures appear in SMILES notation. Inconclusive results are not listed. Calls of active or inactive are those of the source. Unless noted, the call rests on the fitted dose curve; in most records, active means well fitted curve in the direction sought with a large enough effect in the repeat runs; inconclusive means weak or mixed curves; inactive means no such curve, though single readings can be large; an effect the other way counts as inactive or inconclusive.

Chain of Nuclear receptor subfamily 1 group I member 3 (Homo sapiens) (Q14994 whole entry, looked up): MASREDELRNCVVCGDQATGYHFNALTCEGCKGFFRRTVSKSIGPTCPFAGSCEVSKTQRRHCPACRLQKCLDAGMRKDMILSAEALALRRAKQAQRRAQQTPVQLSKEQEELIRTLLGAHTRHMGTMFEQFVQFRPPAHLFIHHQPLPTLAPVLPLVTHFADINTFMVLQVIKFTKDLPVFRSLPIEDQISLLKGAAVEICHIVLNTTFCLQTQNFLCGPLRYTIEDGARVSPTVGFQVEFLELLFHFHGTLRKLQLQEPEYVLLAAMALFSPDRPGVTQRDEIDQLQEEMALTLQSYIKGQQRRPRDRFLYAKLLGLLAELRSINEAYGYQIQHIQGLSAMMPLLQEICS
Chain of Luciferin 4-monooxygenase (Photinus pyralis) (P08659 whole entry, looked up): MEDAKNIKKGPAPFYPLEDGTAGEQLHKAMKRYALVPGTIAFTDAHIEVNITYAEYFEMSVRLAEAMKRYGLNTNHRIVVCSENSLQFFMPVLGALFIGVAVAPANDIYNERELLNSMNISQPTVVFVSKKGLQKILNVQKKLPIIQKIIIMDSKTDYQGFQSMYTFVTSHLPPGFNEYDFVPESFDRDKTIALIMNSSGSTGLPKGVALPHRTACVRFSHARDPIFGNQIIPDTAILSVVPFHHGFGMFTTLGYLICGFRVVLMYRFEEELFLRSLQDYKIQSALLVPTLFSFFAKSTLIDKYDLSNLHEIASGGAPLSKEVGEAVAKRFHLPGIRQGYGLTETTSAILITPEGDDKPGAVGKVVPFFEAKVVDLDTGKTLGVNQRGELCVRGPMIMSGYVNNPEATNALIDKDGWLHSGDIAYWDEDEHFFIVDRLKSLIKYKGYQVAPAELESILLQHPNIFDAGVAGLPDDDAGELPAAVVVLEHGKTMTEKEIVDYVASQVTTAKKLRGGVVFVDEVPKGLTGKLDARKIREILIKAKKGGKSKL

`O=C(Oc1ccccc1)c1ccc2ccccc2c1O`: the Potency entry in experiment [1], in experiment [2], in [4], in [6], in experiment [7] and in experiment [8] was “inactive” in each case. Also, in experiment [10], the Potency result is “inactive”. Moreover, the Potency is 0.864 µM (active) in experiment [3], 2.52 µM (active) in experiment [5], 54.5 µM (active) in experiment [9] and 9.69 µM (active) in experiment [11].

`CC1CCc2nccnc21` (configuration not stated): the Potency entry in [1], in experiment [2], in experiment [3], in experiment [4], in [5] and in [6] was “inactive” in each case. The Potency entry in [7], in experiment [8], in experiment [9], in experiment [12], in experiment [10] and in [11] was “inactive” throughout.

As to `CCCCCCCCCCCCCC(=O)OCC(O)CO` (configuration not stated), the Potency result in experiment [1], in experiment [2], in experiment [3], in experiment [4], in [5] and in experiment [7] was “inactive” in each case. The Potency entry in [8], in experiment [9], in experiment [12], in experiment [10] and in [11] was “inactive” each time.

`COc1cc(NCc2ccc3nc(N)nc(N)c3c2C)cc(OC)c1OC`: the Potency result in experiment [1], in [3], in experiment [5], in experiment [6], in experiment [9] and in experiment [12] was “inactive” throughout. Moreover, in [11], the Potency result was “inactive”. Moreover, the Potency is 0.0266 µM (active) in experiment [8] and 0.075 µM (active) in experiment [10].

As to `C=CC(=O)NC(C)C`, the Potency result in experiment [13], in [1], in [4], in [5], in [6] and in experiment [7] was “inactive” throughout. For the same compound, the Potency entry in experiment [12], in experiment [10] and in experiment [11] was “inactive” throughout.

In the case of `CN(C)CC/C=C1\c2ccccc2Sc2ccc(Cl)cc21`, the Potency in experiment [2] is 29.8 µM (active). Moreover, the Potency entry in experiment [5], in experiment [9] and in [10] was “inactive” throughout.

For `Oc1ccc2c(c1)Cc1ccccc1-2`, the Potency entry in experiment [1], in experiment [2], in experiment [4], in experiment [6], in experiment [7] and in experiment [8] was “inactive” throughout. In addition, the Potency entry in [12], in experiment [10] and in [11] was “inactive” in each case. Further, the Potency in experiment [3] is 13.7 µM (active); in experiment [5] it was 31.7 µM (active).

In the case of `COc1ccc(/C=C/C(=O)c2ccc(OC)cc2OC)cc1`, the Potency entry in experiment [1], in experiment [2], in experiment [4], in experiment [6], in experiment [7] and in experiment [8] was “inactive” in each case. Besides, the Potency result in [12], in [10] and in experiment [11] was “inactive” throughout. In addition, the Potency in experiment [3] is 29.8 µM (active); in [5] it was 17.4 µM (active); in [9], 21.1 µM (active).

As to `COC(=O)C1=C(C)NC(C)=C(C(=O)OC(C)(C)CN(C)CCC(c2ccccc2)c2ccccc2)C1c1cccc([N+](=O)[O-])c1` (configuration not stated), the Potency entry in experiment [1], in experiment [5], in experiment [8], in experiment [9] and in [11] was “inactive” throughout. Besides, the Potency in experiment [14] is 19.6 µM (active); in [16], 13.9 µM (active); in [4], 23.7 µM (active); in [10] it was 16.8 µM (active). In addition, the result in experiment [15] and in experiment [17] was inactive.

In the case of `CCN(CC)CCNC(=O)c1cc(Cl)c(N)cc1OC`, the Potency entry in [1], in experiment [4], in [5], in [6], in experiment [7] and in [8] was “inactive” in each case. Besides, the Potency result in experiment [9] was “inactive”. Besides, the compound was classed as inactive in experiment [18] and in [19].

Turning to `CC(C)C(O)C(C)(C)CO` (configuration not stated), the Potency entry in [13], in experiment [3], in [5] and in [11] was “inactive” in each case. In addition, the Potency in experiment [2] was 5.01 µM (active); in [4], 0.631 µM (active); in experiment [8], 8.91 µM (active); in experiment [10], 1.78 µM (active).

For the origin of these results see PubChem BioAssay (Tox21).
